Only a selection was taken, and hits are over-represented in it overall.
VDR inh: Inhibitors of the vitamin D receptor (VDR): qHTS; Vitamin D3 receptor (Homo sapiens), P11473; VDR-SRC2-3 peptide fluorescence polarization, 2 h; Potency, µM, without a hit: max response, negative = inhibition, hits mostly inhibitors; hit rate 0.93% among 400,000; AID 504847, 2011; also: % is scaled to controls: 0 for no effect and ±100 for the full control effect
Target sequence (P11473 whole entry, looked up): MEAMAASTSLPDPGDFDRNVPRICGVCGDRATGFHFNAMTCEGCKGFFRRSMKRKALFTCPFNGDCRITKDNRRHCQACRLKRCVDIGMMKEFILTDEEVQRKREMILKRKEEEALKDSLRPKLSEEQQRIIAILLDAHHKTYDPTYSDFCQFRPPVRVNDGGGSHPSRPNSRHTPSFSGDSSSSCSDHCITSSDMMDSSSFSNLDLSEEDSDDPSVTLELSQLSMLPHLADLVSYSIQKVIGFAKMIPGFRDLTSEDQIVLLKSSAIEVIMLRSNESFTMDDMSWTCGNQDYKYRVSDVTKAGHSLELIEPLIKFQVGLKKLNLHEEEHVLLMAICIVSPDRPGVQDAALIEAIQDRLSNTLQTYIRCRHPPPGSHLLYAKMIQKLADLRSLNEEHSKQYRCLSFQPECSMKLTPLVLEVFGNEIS
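After 23 nl compound addition and a short centrifugation, plates sat for 2 hours at ambient temperature; polarization of fluorescence then indicated loss of VDR binding to peptide SRC2-3.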
Glioma ERSR ind: qHTS for Inducers of the Endoplasmic Reticulum Stress Response (ERSR) in Human Glioma: qHTS; Potency, µM, inactives show at the highest dose activation, most hits filed as activators; AID 602332, 2012; hit rate 0.02% among 420,000; U87-MG GRP78 promoter luciferase reporter, 16 h; also: series mostly up to about 76 µM; % of control where 0% means no effect; nearly all actives have a fitted effect of over 35% in size
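Stably transfected U87-MG human glioma cells carrying a GRP78-based luminescent sensor were seeded at 1000 cells/well, pin-dosed with compounds and incubated 16 h. Luciferase reagent was then added, and end-point luminescence was read after 10 min at room temperature.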
ALOX12 inh: Primary qHTS assay for inhibitors of human arachidonate 12S-lipoxygenase (ALOX12): Round 2 | purified 12hLO, xylenol orange hydroperoxide absorbance | Potency, µM (highest dose often 108 µM), for the others: at the highest dose activity change, negative = inhibition, most hits filed as inhibitors | hit rate 1.1% among 580,000; also: % is scaled to controls: 0 for no effect and ±100 for the full control effect
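Purified human 12hLO (150 nM final) in 25 mM Hepes, 0.01% Triton X-100, pH 7.0 was preincubated 15 min at room temperature with compound. Then 40 uM arachidonic acid was added, 30 min. Hydroperoxide was read by Fe-XO absorbance ratio 573/405 nm.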
Sfp PPTase inh: qHTS Assay for Inhibitors of Bacillus subtilis Sfp phosphopantetheinyl transferase (PPTase); Biochemical Sfp PPTase activity, qHTS; 4'-phosphopantetheinyl transferase ffp (Bacillus subtilis), Q9F4F7; hit rate 3.5% among 310,000; Potency, µM, without a hit: largest response in the series, negative = inhibition, hits mostly inhibitors;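 also: the enzyme is Sfp with the accession as filed and its product quenches rhodamine fluorescence; 0% = enzyme reaction without inhibitor and -100% = no enzyme wells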
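After 15 min at room temperature with compound, 15 nM Sfp received 5 uM rhodamine-CoA plus 12.5 uM BHQ-2-ybbR (50 mM Hepes pH 7.6, 10 mM MgCl2). Rate came from the fluorescence difference over 30 min, ex 525/em 598 nm.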
G9a inh: qHTS Assay for Inhibitors of Histone Lysine Methyltransferase G9a. Histone-lysine N-methyltransferase EHMT2 (Homo sapiens), Q96KQ7. G9a H3K9 monomethylation, AlphaScreen, 2 h. Potency, µM (series often up to 102 µM), without a hit: top-dose activity, negative = inhibition, usual class: inhibitors. hit rate 8.8% among 350,000. AID 504332, 2011; also: % is scaled to controls: 0 for no effect and ±100 for the full control effect; nearly all actives have a fitted effect of over 75% in size
Target sequence (Q96KQ7 913-1193 limits assumed): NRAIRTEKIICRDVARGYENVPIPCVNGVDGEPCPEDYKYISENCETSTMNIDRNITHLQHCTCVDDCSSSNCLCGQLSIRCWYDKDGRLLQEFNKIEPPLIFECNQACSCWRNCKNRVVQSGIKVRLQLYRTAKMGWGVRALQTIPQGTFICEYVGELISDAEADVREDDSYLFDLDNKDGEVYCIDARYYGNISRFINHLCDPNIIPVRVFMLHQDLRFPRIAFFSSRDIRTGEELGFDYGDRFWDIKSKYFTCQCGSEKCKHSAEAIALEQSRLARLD
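G9a (20 nM) preincubated 15 min RT with compounds, then 500 nM biotinylated H3K9 peptide and 20 uM SAM added; 2 h RT reaction. Monomethyl-H3K9 product detected by AlphaScreen with anti-H3K9me1 antibody, streptavidin donor and anti-rabbit IgG acceptor beads.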
* hit, by the source's call; [ ] = remark or other dose. Calls follow the shape of the dose curve; as a rule, active = well fitted curve in the direction sought with a large enough effect; inconclusive = small, poorly fitted or top-dose-only effect, or another doubt; inactive = no such curve, though single readings can be large; an effect the other way counts as inactive or inconclusive. Potency is read from the fitted curve at half-maximal effect.

How did COC1=CC(=O)C(C(=O)c2ccccc2)=CC1=O do in these assays?
VDR inh: 31.6µM*; Glioma ERSR ind: -2.9%; Sfp PPTase inh: 39.8µM*

How did CCCSc1ccc(C(=O)CCN(C)C)cc1 do in these assays?
ALOX12 inh: 31.6µM*

What do the screens show for `Oc1c(I)cc(Cl)c2cccnc12`?
VDR inh: inconclusive; Glioma ERSR ind: -5.3%; ALOX12 inh: 11.2µM*; Sfp PPTase inh: -0.9%; G9a inh: 35.5µM*

How did CCn1c(SCC(=O)NCc2ccco2)nnc1-c1ccncc1 do in these assays?
Sfp PPTase inh: 10.6%; G9a inh: -29.4%

Results for CCc1cccc2c(C(=O)O)cc(-c3cccnc3)nc12 ?
ALOX12 inh: -25.2%

How did Cc1noc(C)c1-c1nc(N(C)Cc2ccco2)c2ccccc2n1 do in these assays?
VDR inh: 28.2µM*; Glioma ERSR ind: -5.1%; ALOX12 inh: -22.4%; Sfp PPTase inh: 79.4µM*; G9a inh: -31.4%[0.501 µM]

Results for COc1ccc(NC(=O)c2c(NCc3sccc3C)sc3c2CCCCC3)c(OC)c1 ?
VDR inh: -20.6%; Glioma ERSR ind: inconclusive; ALOX12 inh: -1.2%; G9a inh: 11.2µM*

How did CC(Sc1nnc(N)s1)C(=O)Nc1ccc2c(c1)OCO2 (stereo not drawn) do in these assays?
VDR inh: 28.2%; Glioma ERSR ind: 2.8%; ALOX12 inh: 1.7%; G9a inh: 44.7µM*

Results for CC(C)=CCc1c(O)ccc2c1OC(c1ccc(O)c(O)c1)CC2=O (stereo not drawn) ?
VDR inh: -12.6%; Glioma ERSR ind: -4.5%; ALOX12 inh: 28.2µM*; Sfp PPTase inh: 2.2%; G9a inh: -0.1%[12.7 µM]

What do the screens show for `O=C(O)C(c1c[nH]c2ccccc12)N1CCN(Cc2ccccn2)CC1` (stereo not drawn)?
ALOX12 inh: 8.7%

Results for CN1C(=O)N(CC(=O)N2CCN(c3ccccc3F)CC2)C(=O)C12CCCCC2 ?
VDR inh: -13.0%; Glioma ERSR ind: -3.8%; ALOX12 inh: -12.9%; G9a inh: -12.6%[12.7 µM]

Results for COc1cccc(N2CCN(Cc3cccnc3)CC2)c1 ?
VDR inh: 3.0%; Glioma ERSR ind: -4.9%; ALOX12 inh: inconclusive; Sfp PPTase inh: -23.8%; G9a inh: 14.1µM*

Results for Cc1cc(NC(=O)CCOc2ccc(F)cc2)no1 ?
VDR inh: inconclusive; Glioma ERSR ind: 1.1%; ALOX12 inh: 0.0%; Sfp PPTase inh: -5.5%; G9a inh: 56.2µM*

What do the screens show for `O=C(N/N=C/c1ccc(N2CCOCC2)o1)c1cccc([N+](=O)[O-])c1`?
VDR inh: inconclusive; Glioma ERSR ind: -3.6%; ALOX12 inh: -13.3%; Sfp PPTase inh: 1.12µM*; G9a inh: 10µM*

What do the screens show for `O=C(Nc1cccc([N+](=O)[O-])c1)c1ccc(CSc2ccccc2)cc1`?
VDR inh: 9.4%; Glioma ERSR ind: -2.6%; ALOX12 inh: 0.0%; Sfp PPTase inh: 9.2%; G9a inh: 7.1%[12.7 µM]

What do the screens show for `Cc1cc(C)c2oc(-c3cccc(NC(=O)C(C)C)c3C)nc2c1`?
ALOX12 inh: 10.5%

What do the screens show for `Cc1c(Br)cc(C(=O)O)cc1Br`?
ALOX12 inh: -26.5%

How did O=C(Nc1cccc(C(F)(F)F)c1)C1C2C3CCC(C3)C12 (stereo not drawn) do in these assays?
ALOX12 inh: -8.5%

What do the screens show for `Cn1cccc1Cc1nnc(SCC(=O)Nc2ccccc2F)n1CCc1ccccc1`?
VDR inh: -4.2%; Glioma ERSR ind: 0.4%; ALOX12 inh: 442.4%; Sfp PPTase inh: -11.1%; G9a inh: 44.7µM*

How did CCOc1ccc(-c2n[nH]c(=S)n2Cc2ccccc2)cc1 do in these assays?
VDR inh: 2.4%; Glioma ERSR ind: -1.2%; ALOX12 inh: inconclusive; Sfp PPTase inh: 3.2%; G9a inh: 3.55µM*

How did COC(=O)c1cccc2c1-c1ccccc1/C2=N\NC(N)=O do in these assays?
VDR inh: -13.0%; Glioma ERSR ind: -4.4%; ALOX12 inh: 0.0%; Sfp PPTase inh: -4.6%; G9a inh: -8.4%[2.33 µM]

How did COc1ccc(NC2=C(NC(C)=O)C(=O)c3ccccc3C2=O)cc1 do in these assays?
VDR inh: -7.4%; Glioma ERSR ind: -2.0%; ALOX12 inh: -9.4%; Sfp PPTase inh: 1.2%; G9a inh: inconclusive

Results for Fc1ccc(C(c2nnnn2Cc2cccs2)N2CCN(C3CCCC3)CC2)cc1 (stereo not drawn) ?
VDR inh: -3.0%; Glioma ERSR ind: -6.8%; ALOX12 inh: inconclusive; Sfp PPTase inh: 4.7%; G9a inh: -25.3%[59 µM]

Results for CN(C)C(=O)c1ccc2oc(CN3CCN(C(=O)Nc4ccccc4Cl)CC3)nc2c1 ?
ALOX12 inh: 21.7%

What do the screens show for `Cc1ccc(C(=O)Nc2ccc(N3CCN(C)CC3)cc2)cc1C`?
VDR inh: -21.6%; Glioma ERSR ind: -10.9%; ALOX12 inh: 5.6%; Sfp PPTase inh: 8.4%; G9a inh: 70.8µM*

Results for O=C(/C=C/c1ccsc1)c1ccccc1 ?
ALOX12 inh: -59.6%

Results for CCOC(=O)C1CCN(C(=O)Cn2cnc3sc(C)c(S(=O)(=O)N4CCC(C)CC4)c3c2=O)CC1 ?
VDR inh: 1.7%; Glioma ERSR ind: -3.2%; ALOX12 inh: -1.9%; Sfp PPTase inh: 6.9%; G9a inh: 11.4%

How did Cn1nnnc1SCCNC(=O)C1CCC(=O)N(CCc2cccc(F)c2)C1 (stereo not drawn) do in these assays?
VDR inh: inconclusive; Glioma ERSR ind: -1.6%; ALOX12 inh: 1.1%; Sfp PPTase inh: 13.3%; G9a inh: 0.159µM*

Results for COc1cccc2sc(N(C)c3ccccc3)nc12 ?
VDR inh: -0.3%; Glioma ERSR ind: 5.4%; ALOX12 inh: 0.0%; Sfp PPTase inh: 70.8µM*; G9a inh: -37.5%

What do the screens show for `CN(C)C/C(Cl)=C(\Cl)c1ccccc1`?
VDR inh: -6.5%; Glioma ERSR ind: -2.2%; ALOX12 inh: inconclusive; Sfp PPTase inh: -5.3%; G9a inh: 14.1µM*

Results for O=C(Sc1ccc(Cl)cc1)c1ccccn1 ?
VDR inh: inconclusive; Glioma ERSR ind: 7.5%; ALOX12 inh: 2.82µM*

What do the screens show for `O=S(=O)(c1ccccc1)N1CCC(N2CCCCCC2)CC1`?
VDR inh: 9.1%; Glioma ERSR ind: -3.4%; ALOX12 inh: 4.47µM*; Sfp PPTase inh: -8.6%; G9a inh: inconclusive
